# Compounds with a hit are over-represented: about 3.4% of the library has one in this group of screens.
# MEKK2mut PB1 HTS – signal of MEK5 binding to mutant human MEKK2 PB1 domain. AID 1530. percent response, % at 10 µM. hit rate 0.35% among 290,000. bead flow cytometry, Alexa488-MEK5 binding to MEKK2 mutant; in the data active = percent response above about 24%, passing the limit was not always enough
# TMEM16A inh – blocks the mouse calcium-activated chloride channel TMEM16A; normalized B-score (activity score, 25-100; higher = stronger inhibition) at 10 µM; HEK293 TMEM16A/YFP iodide influx fluorescence, ionomycin; Q8BHY3; hit rate 1.2% among 310,000; AID 588511;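 active = ratio plate-corrected score three or more library SD toward inhibition, starting fluorescence score within five deviations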;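 also: score derived from kinetic fluorescence span divided by baseline fluorescence per well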
# TMEM16A act – mouse TMEM16A channel activation, primary screen; Q8BHY3; HEK293 TMEM16A/YFP-H148Q/I152L, iodide quench fluorescence; active compounds read low; B-score at 10 µM; hit rate 0.3% among 340,000;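 active = fluorescence-ratio B-score plate-corrected deviation score at least 3 library SD below zero, with starting fluorescence score within 5 deviations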;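 also: channel opened by trigger with iodide after compound preincubation; score built on the fluorescence ratio of max minus min over baseline; more negative score means more quench and so TMEM16A activation or potentiation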
# MEKK3 PB1 HTS – modulators (inhibitors or enhancers) of MEK5 binding to human MEKK3 PB1 domain | binding response (% of control), % at 10 µM | bead-based flow cytometry, Alexa488-MEK5 binding to MEKK3; actives lie on both sides; 0 = blocked by unlabeled MEK5, 100 = vehicle | hit rate 1.4% among 290,000 | Q99759;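 active = binding response more than 3 SD above or below the average of its plate-row segment, actives on both sides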;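 also: Alexa488 bead fluorescence after subtracting the streptavidin-only scavenger bead signal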
# NTR1 ag – NTR1 (human) agonism | P30989 | NTR1-U2OS beta-arrestin-GFP spot imaging, agonist mode | activation, % at 20 µM | hit rate 0.17% among 330,000 | AID 493036;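 active = activation at or above 40% of the spot to cytoplasm intensity ratio, with at least 20 cells analyzed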
# Target sequence (P30989 whole entry, looked up): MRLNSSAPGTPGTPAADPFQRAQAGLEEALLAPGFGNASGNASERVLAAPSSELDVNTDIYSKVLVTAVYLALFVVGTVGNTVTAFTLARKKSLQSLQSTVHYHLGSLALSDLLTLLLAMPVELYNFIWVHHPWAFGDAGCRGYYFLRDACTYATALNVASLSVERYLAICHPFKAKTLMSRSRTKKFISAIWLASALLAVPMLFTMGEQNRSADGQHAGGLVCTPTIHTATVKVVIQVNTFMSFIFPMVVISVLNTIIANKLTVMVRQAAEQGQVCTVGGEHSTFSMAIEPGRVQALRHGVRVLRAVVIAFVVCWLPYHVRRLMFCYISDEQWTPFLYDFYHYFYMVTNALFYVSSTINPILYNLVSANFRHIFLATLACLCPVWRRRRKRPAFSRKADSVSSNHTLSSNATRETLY
# MEKK2wt PB1 HTS – raises or lowers MEK5 binding to wildtype human MEKK2 PB1 domain; Q9Y2U5; bead flow cytometry, Alexa488-MEK5 binding to MEKK2 WT; actives lie on both sides; binding response (% of control), % at 10 µM; hit rate 1.1% among 290,000; in the data active = binding response below about 67% or above about 130%
# MEKK2wt confirm – raises or lowers MEK5 binding to wildtype human MEKK2, retest; hit rate 2.4% among 5,900; shares compounds with MEKK3 PB1 HTS; bead flow cytometry, Alexa488-MEK5 binding to MEKK2 WT; actives lie on both sides; binding response (% of control), % at 10 µM; in the data active = binding response below about 16% or above about 210%; inactive = in between
# MEKK2mut confirm – signal of MEK5 binding to mutant human MEKK2, retest. shares compounds with MEKK3 PB1 HTS. hit rate 2% among 5,900. bead flow cytometry, Alexa488-MEK5 binding to MEKK2 mutant. percent response, % at 10 µM; in the data active = percent response mostly above about 71%, no sharp cut-off; inactive = mostly below about 38%;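 also: higher means compound restores mutant binding toward wildtype level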
# MEKK3-MEK5 inh – confirmation of inhibitors of MEK5 binding to human MEKK3 | shares compounds with MEKK3 PB1 HTS | bead flow cytometry, Alexa488-MEK5 binding to MEKK3; active compounds read low | binding response (% of control), % at 10 µM | hit rate 1.8% among 5,900 | AID 1894;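 active = binding response below 72% of control, or above a set upper limit, though filed actives all read lower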;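 also: lower values mean stronger disruption of MEK5 binding to MEKK3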
# Hits are given with their value; – = inactive; · = no result given; [ ] = remark or other dose.
SMILES,MEKK2mut PB1 HTS,TMEM16A inh,TMEM16A act,MEKK3 PB1 HTS,NTR1 ag,MEKK2wt PB1 HTS,MEKK2wt confirm,MEKK2mut confirm,MEKK3-MEK5 inh
CC(C)C(=O)Nc1nnc(SCC(=O)NCc2ccco2)s1,–,–,–,139,–,–,–,–,–
CCCCCCCCCCOC(=O)Cn1c(COc2cccc(C)c2)[n+](C)c2ccccc21,112,100,–,123,–,402,254,90,–
CCC(C)c1ccccc1N1CC(C(=O)Nc2ccc(N3CCOCC3)cc2)CC1=O (stereo unspecified),·,·,–,·,–,·,·,·,·
COc1ccccc1NS(=O)(=O)c1cc([N+](=O)[O-])ccc1N/N=C/c1sc(N2CCOCC2)nc1-c1ccccc1,205,–,–,–,·,–,–,–,–
COc1ccc(C(N)CCc2ccco2)cc1 (stereo unspecified),27.0,–,–,–,–,–,–,–,–
CCOC(=O)CC1C(=O)NCCN1c1nc2c(C)cccn2c(=O)c1/C=C1\SC(=S)N(CC(C)C)C1=O (stereo unspecified),–,·,·,–,·,–,·,·,·
NC(=O)CSc1nnc(COc2ccccc2)n1Cc1ccco1,–,–,–,131,–,–,–,–,–
COc1ccc(N=C2NC(=O)/C(=C/c3ccc(O)c(OC)c3)S2)cc1,–,–,–,146,–,–,–,–,–
Cc1ccc(C(=O)CN(C(=O)c2ccc(Cl)c(Cl)c2)N2C(=O)C3C4C=CC(C4)C3C2=O)cc1 (stereo unspecified),–,–,–,82[inhibitor],–,–,–,–,–
Cc1nn(Cc2ccccc2)c(C)c1/C=N/NC(=O)c1ccccc1O,–,–,–,–,–,–,·,·,·
COc1ccc(C)cc1-n1nnnc1SCC1CCCO1 (stereo unspecified),24,–,–,–,–,–,–,–,–
Cc1n[nH]c(C)c1Sc1ccccc1[N+](=O)[O-],–,–,–,57[inhibitor],–,–,–,–,–
Cc1csc2nc(NC(=O)c3ccccc3)sc(=O)c12,–,–,–,130,–,–,–,–,–
CC(C)NC(=O)C1CC=CCC1C(=O)O (stereo unspecified),–,–,–,134,–,–,–,–,–
COc1ccc(C(=O)Nc2nc(-c3ccc([N+](=O)[O-])cc3)c(-c3ccccc3)s2)cc1,–,–,–,–,–,–,·,·,·
NCCNC(=O)c1c(NC(=O)c2ccccc2)sc2c1CCCC2,30,–,–,–,–,149,–,–,–
COc1ccc(CN2CCC(n3nccc3NC(=O)C3CCCC3)CC2)cc1,–,–,–,–,–,144.0,–,–,–
CCCCNC(=O)COc1ccccc1[N+](=O)[O-],–,–,–,–,–,–,·,·,·
CC(C)=CCC/C(C)=C/CC(C)(C)CNCCN1CCNCC1,–,–,·,–,–,163,–,–,–
CC(C)C[C@H](NC(=O)c1nc[nH]c1C(=O)N(C)Cc1ccccc1)C(=O)OCc1ccccc1,–,–,–,–,–,–,·,·,·
CN(C)S(=O)(=O)c1cccc(-c2csc(=Nc3ccccc3)n2CCCN2CCOCC2)c1,–,–,–,–,–,–,·,·,·
Cc1oc(-c2ccccc2Cl)nc1Cn1cccc1C1=NC(c2ccccc2)CO1 (stereo unspecified),–,–,–,19[inhibitor],–,29[inhibitor],–,–,–
Cc1ccc(/C=C2\C(=O)ON=C2c2ccccc2)o1,–,–,–,–,–,–,·,·,·
Cc1ccc(S(=O)(=O)N(C)CC(=O)Nc2ccccc2N2CCCC2)cc1,·,·,–,·,–,·,·,·,·
O=C(Nc1nc2ccccc2s1)c1ccccc1,–,–,–,–,–,–,·,·,·
SMILES,MEKK2mut PB1 HTS,TMEM16A inh,TMEM16A act,MEKK3 PB1 HTS,NTR1 ag,MEKK2wt PB1 HTS,MEKK2wt confirm,MEKK2mut confirm,MEKK3-MEK5 inh
O=C(Nc1ccccc1)/C(=C\c1ccncc1)NC(=O)c1ccccc1,–,–,–,131,–,–,–,–,–
CNc1[nH]c(=O)[nH]c(=O)c1N=Nc1cc(Cl)ccc1Cl,·,–,–,·,–,·,·,·,·
CC1CCCN(c2nc3ccccc3nc2C(C#N)S(=O)(=O)c2cccs2)C1 (stereo unspecified),–,–,–,–,–,–,·,·,·
C=CCN=C(C)C1=C(O)C(C)OC1=O (stereo unspecified),–,–,–,134,–,–,–,–,–
Cc1nn(C)cc1CN(C)Cc1ccc(OCC(O)CN2CCCCC2)cc1 (stereo unspecified),–,–,–,–,–,–,·,·,·
O=C(NCC1CCCO1)C1CC(=O)N(c2ccc(Cl)cc2)C1 (stereo unspecified),–,–,–,–,–,–,·,·,·
CC(NC(=O)C(=O)N/N=C/c1ccccc1)c1ccccc1 (stereo unspecified),564,–,–,–,–,707,–,–,–
COc1ccc(S(=O)(=O)Nc2ccccc2-c2nnn(CC(=O)Nc3ccccc3OC)n2)cc1,–,–,–,–,–,–,·,·,·
Cc1ccc(S(=O)(=O)N2CCOCC2)cc1NC(=O)Cn1c(=O)ccn(Cc2ccccc2)c1=O,·,·,–,·,·,·,·,·,·
CS/C(N)=N/N=C/c1c(O)ccc2ccccc12,–,–,–,133,–,–,–,–,–
O=S(=O)(c1ccc2c(c1)OCCO2)N1CCN(c2cccc(Cl)c2)CC1,–,–,–,81[inhibitor],–,–,–,–,–
NS(=O)(=O)c1ccc(CCNC(=O)CSc2ccc(Cl)cc2Cl)cc1,–,–,–,40.0[inhibitor],–,43.0[inhibitor],–,–,–
COc1ccc(CNCc2cccn2C)cc1,28,–,–,–,–,–,–,–,–
CCCCc1ccc(S(=O)(=O)N2CCC3(CC2)OCCO3)cc1,–,–,–,–,–,–,·,·,·
CN1CCN(c2cc(-c3ccccc3)nc3cc(-c4ccc(F)cc4)nn23)CC1,34,–,–,–,–,152,–,–,–
CCN1CCN(Cc2ccc(NC(=O)c3ccc(C)c(/C=C/c4cnc(Nc5cc(N6CCNCC6)nc(C)n5)cn4)c3)cc2C(F)(F)F)CC1,205,–,–,–,–,401,280,169,–
CCOc1ccc(C)cc1S(=O)(=O)n1cnc2ccccc21,–,–,–,–,–,–,·,·,·
CCCc1cc(=O)[nH]c(SCC(=O)Nc2nc(-c3ccccc3)cs2)n1,–,–,–,–,–,–,·,·,·
CCN(CC)C(=O)CSc1nnc(-c2ccc(O)cc2)n1CC1CCCO1 (stereo unspecified),–,–,–,136,–,–,–,–,–

# Assay outcomes from PubChem.
